Values without a mark were called inactive. How the calls were made is not given here.

The target of the assay is Pantothenate synthetase (Mycobacterium tuberculosis (strain ATCC 25618 / H37Rv)) (UniProt P9WIL5). As to the kind of experiment: Recombinant Mtb pantothenate synthetase (PanC) inhibitors, coupled enzyme, confirmatory (AID 375).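 Further: 0% = full reaction with vehicle and 100% = no enzyme background.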 The conditions noted are these: coupled enzyme assay; at 10 µM, active compounds read high.
Sequence of Pantothenate synthetase (Mycobacterium tuberculosis (strain ATCC 25618 / H37Rv)) (P9WIL5 whole entry, looked up): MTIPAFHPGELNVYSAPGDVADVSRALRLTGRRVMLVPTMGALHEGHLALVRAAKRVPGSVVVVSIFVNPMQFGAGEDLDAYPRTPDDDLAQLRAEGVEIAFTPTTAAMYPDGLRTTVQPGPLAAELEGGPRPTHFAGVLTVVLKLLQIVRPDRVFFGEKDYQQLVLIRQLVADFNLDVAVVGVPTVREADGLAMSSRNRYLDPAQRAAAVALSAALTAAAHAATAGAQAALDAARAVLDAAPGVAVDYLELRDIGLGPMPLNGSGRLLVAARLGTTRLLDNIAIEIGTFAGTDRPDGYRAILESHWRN
The term inhibition denotes the drop in the measured response relative to a control, in per cent. Consider `Cc1ccc(S(=O)(=O)Cc2ccc(C(=O)NCc3ccc4c(c3)OCO4)o2)cc1`, for which the inhibition was 0%.
In the case of `O=C(NCCCN1CCCC1=O)C1CCN(S(=O)(=O)N2CCOCC2)CC1`, the inhibition was 0%.
For `CCOC(=O)C1CCN(c2c(Nc3ccc4c(c3)OCCO4)c(=O)c2=O)CC1` the value was 0%; for `CC1=C(C(N)=O)C(c2ccccn2)n2nc(-c3ccccc3Cl)nc2N1` (stereo not given), 5%.
To `Cc1nnc(SCc2cn3ccsc3n2)n(N)c1=O` belongs 0%; to `CC(=O)NC(C)C(=O)OCc1ccc(Cl)cc1Cl` (stereo not given), 0%; to `Cc1cc(C)n(C2=NS(=O)(=O)c3ccccc32)n1`, 1%.
To `COc1ccc(-c2onc(C)c2-c2ccccc2)c(O)c1` belongs 3%; to `Nc1nnc(-c2cccc(Cl)c2Cl)c(N)n1`, 2%.
As to `CCN1CCN(S(=O)(=O)c2ccc(S(=O)(=O)N(CC)Cc3ccccc3)cc2)CC1`, the inhibition is 7%.
For `Cc1n[nH]c(C)c1S(=O)(=O)N1CCCCCC1` the value was 0%; for `Cn1c(SCC(=O)N2CCOCC2)nnc1-c1cnccn1`, 0%.
For `COc1ccc2c(c1OC)C(=O)OC2Nn1cncn1` (stereo not given) the value was 2%.
For `O=C(C1CCCCC1)N1CC(=O)N2CCc3ccccc3C2C1` (stereo not given) the value was 3%.
As for `COc1cccc(NC(=O)N2CCN(c3cccc(C)c3C)CC2)c1`, the inhibition is 0%.
Take `Cc1c(NC(=O)Cn2nc(C(=O)O)c3ccccc3c2=O)c(=O)n(-c2ccccc2)n1C`: the inhibition was 0%.
For `CC(C)OC(=O)C1C2C=CC3(CN(Cc4cccs4)C(=O)C13)O2` (stereo not given), the inhibition is 0%.
To `CCCC(=O)Nc1nnc(CC(=O)OCC)s1` belongs 3%; to `COc1ccc2c(c1)Sc1ccccc1N2CCN(C)C`, 3%.
To `Cc1cc2nc(-c3ccco3)cc(C(F)(F)F)n2n1` belongs 0%; to `CCCn1c(=N)n(CC(=O)c2cccs2)c2ccccc21`, 3%; to `Cc1sc2nc3n(c(=O)c2c1C)NC(=O)CC3`, 0%.
For `CCCCS(=O)(=O)NC1=NCN(CCOC(=O)c2ccccc2)CN1` the value was 0%; for `CC1(C)CC(=O)C(C#N)=C(NCCCO)C1`, 0%.
Take `Cc1cccc2cc(C#N)c(SCCN3CCCCC3)nc12`: the inhibition is 0%.
Consider `COc1cccc(C2C3=C(N=C4SCC(=O)N42)c2ccccc2CC3)c1OC` (stereo not given), for which the inhibition is 4%.
For `N[C@@H](Cc1ccccc1)c1nnc2sc(SCc3ccccc3)nn12` the value was 1%; for `O=C(CSc1nc2ccc(Cl)cc2[nH]1)NCc1ccco1`, 0%; for `CCCCN1CN(S(=O)(=O)c2cccs2)c2nc3ccccc3nc21`, 0%.
To `Cc1cccn2cc(-c3ccccc3)nc12` belongs 0%; to `CCc1ccccc1NC(=O)C(CC)Sc1nc2cc3c(cc2c(=O)n1Cc1ccco1)OCO3` (stereo not given), 0%; to `O=C(Cn1ncc2c(=O)oc3ccccc3c21)NCC1CCCO1` (stereo not given), 4%.
To `Cc1ccc(NC(=O)CSc2nnc(CNC(=O)c3c(F)cccc3Cl)o2)cc1` belongs 3%; to `Cc1cc(C)nc(SCc2nnc(SCc3ccccc3Cl)o2)n1`, 0%; to `O=C(Nc1ccc(Br)c2cccnc12)c1ccc(Cn2cc(Cl)cn2)o1`, 1%.
For the compound `Cc1cc(C)c(Cn2c(=O)n(CCCC(=O)NCc3ccco3)c(=O)c3ccccc32)c(C)c1`, the inhibition was 7%.
For `COc1cc(C(=O)Nc2ccc(-n3cnnn3)c(C)c2)cc(OC)c1OC` the value was 0%.
For `CN(c1ccc(OCc2nnc(-c3ccccc3)o2)cc1)S(=O)(=O)c1ccccc1` the value was 0%; for `N#Cc1c(-c2ccccc2)nc(N2CCCCCC2)[nH]c1=O`, 0%; for `CC(=N\O)/C(CN(C)C)=N/O`, 0%.

These data come from PubChem BioAssay.
